Screening data: PubChem BioAssay, National Center for Advancing Translational Sciences (NCATS)
BAZ2B block – inhibitors of human BAZ2B bromodomain | Q9UIF8 | AlphaScreen BAZ2B-H3K14Ac peptide displacement | Potency, µM (titrated, usually from 114 µM), for the others: top-dose activity change, negative = inhibition, most hits filed as inhibitors | 360,000 tested, 4.4% active | AID 504333; also: potency is read from the fitted curve at half-maximal effect; % is scaled to controls: 0 for no effect and ±100 for the full control effect; nearly all actives have a fitted effect of over 60% in size
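AlphaScreen displacement of biotin-H3(5-23)K14Ac peptide (50 nM final) from BAZ2B (50 nM final) in PBS pH 7.4, 0.01% Tween-20; complex preformed 30 min RT, then compounds (top 110 uM) 30 min RT, beads 20 min dark.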
JMJD2A Tudor inh – JMJD2A Tudor domain (human) inhibition; AlphaScreen JMJD2A-Tudor / H3K4me3 peptide binding; Potency, µM (series often up to 114 µM), without a hit: at the highest dose activity change, negative = inhibition, most hits filed as inhibitors; 390,000 tested, 4.4% active; AID 504339; also: potency is read from the fitted curve at half-maximal effect; % is scaled to controls: 0 for no effect and ±100 for the full control effect; nearly all actives have a fitted effect of over 50% in size
Six1-Eya2 inh – Six1/Eya2 interaction inhibition; AlphaScreen GST-Six1/His-Eya2 binding, biochemical; active compounds read low; activity change, % (no concentration beside the values); Q15475+O00167; 360,000 tested, 0.56% active; in the data active = activity change below about -65%; inconclusive = mostly about -30% to -63%; also: % is scaled to controls: 0 for no effect and ±100 for the full control effect
Target sequence (O00167 whole entry, looked up): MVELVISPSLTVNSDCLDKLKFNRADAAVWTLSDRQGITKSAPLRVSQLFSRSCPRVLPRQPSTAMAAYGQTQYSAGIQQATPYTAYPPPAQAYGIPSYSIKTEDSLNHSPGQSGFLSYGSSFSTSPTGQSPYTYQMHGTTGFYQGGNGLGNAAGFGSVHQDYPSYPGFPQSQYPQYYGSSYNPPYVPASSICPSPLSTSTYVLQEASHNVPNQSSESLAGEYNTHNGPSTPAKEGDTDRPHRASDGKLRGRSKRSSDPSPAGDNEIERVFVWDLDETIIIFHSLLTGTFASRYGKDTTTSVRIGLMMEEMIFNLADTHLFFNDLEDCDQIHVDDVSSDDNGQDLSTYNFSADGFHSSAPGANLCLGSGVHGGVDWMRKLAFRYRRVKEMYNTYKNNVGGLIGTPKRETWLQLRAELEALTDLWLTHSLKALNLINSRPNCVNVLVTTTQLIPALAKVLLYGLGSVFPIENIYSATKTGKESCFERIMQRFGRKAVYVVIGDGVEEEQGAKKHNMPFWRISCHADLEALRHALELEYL
Target sequence (Q15475 whole entry, looked up): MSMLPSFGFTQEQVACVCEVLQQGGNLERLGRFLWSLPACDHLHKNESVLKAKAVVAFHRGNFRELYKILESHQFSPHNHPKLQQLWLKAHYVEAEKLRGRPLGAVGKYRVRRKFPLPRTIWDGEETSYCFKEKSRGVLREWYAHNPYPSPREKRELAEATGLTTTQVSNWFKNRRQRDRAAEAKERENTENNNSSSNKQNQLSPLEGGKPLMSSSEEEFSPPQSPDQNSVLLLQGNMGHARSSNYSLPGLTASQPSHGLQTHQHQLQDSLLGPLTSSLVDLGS
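Homogeneous AlphaScreen proximity assay pairing GST-Six1 with His-tagged Eya2 (added as 5X mix: 250 nM and 500 nM) in 50 mM Tris pH 8.0, 300 mM NaCl, 1 mM TCEP. Glutathione donor and nickel acceptor beads; 1 h, 37 °C, dark.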
HP1b chromo inh – HP1-beta chromodomain-methylated histone interaction inhibition | Potency, µM (titrated, usually from 114 µM), inactives show at the top dose activity change, negative = inhibition, hits mostly inhibitors | 390,000 tested, 0.56% active | AID 540317 | AlphaScreen HP1-beta / biotin-H3K9me3 peptide binding | P83916; also: potency is read from the fitted curve at half-maximal effect; nearly all actives have a fitted effect of over 70% in size
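Compound inhibition of the preformed complex between 50 nM HP1-beta and 50 nM biotinylated H3K9me3 peptide was read by AlphaScreen. Buffer was PBS pH 7.4 with 0.01% Tween-20. Incubations ran 30 min at room temperature, with 10 ug/mL donor/acceptor beads.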
G9a block – blocks human histone lysine methyltransferase G9a; Potency, µM (series often up to 102 µM), without a hit: at the highest dose activity, negative = inhibition, most hits filed as inhibitors; 350,000 tested, 8.8% active; G9a H3K9 monomethylation, AlphaScreen, 2 h; AID 504332; also: potency is read from the fitted curve at half-maximal effect; % is scaled to controls: 0 for no effect and ±100 for the full control effect; nearly all actives have a fitted effect of over 75% in size
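Signal arises when biotinylated H3K9 peptide, once monomethylated, bridges streptavidin donor and antibody-captured acceptor beads. Enzyme at 20 nM was preincubated 15 min with test compounds; peptide 500 nM and SAM 20 uM then reacted for 2 h.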
CtBP-E1A blk – inhibitors of CtBP/E1A interaction | AlphaScreen GST-E1A/His-CtBP binding, 1536-well; active compounds read low | activity change, % (concentration not given with the values) | 340,000 tested, 0.49% active | AID 651724; in the data active = activity change below about -65%; inconclusive = mostly about -30% to -63%; also: % is scaled to controls: 0 for no effect and ±100 for the full control effect
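Homogeneous bead-based format: GST-tagged E1A captured on glutathione donor beads, His-tagged CtBP on nickel acceptor beads; compounds precede bead addition by 2 h at 37 °C.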
The depositor's hits bear a star; ? = inconclusive; . = no result shown; [ ] = remark or other dose. Only some compounds are listed: those with a hit (about 10% of all), similar ones and a draw of the others. Unless noted, calls follow the shape of the dose curve; as a rule, active = well fitted inhibition curve with a large enough effect; inconclusive = small, poorly fitted or top-dose-only effect; inactive = no such curve, though single readings can be large or run the other way.

SMILES	BAZ2B block	JMJD2A Tudor inh	Six1-Eya2 inh	HP1b chromo inh	G9a block	CtBP-E1A blk
c1csc(C2Nc3cccc4cccc(c34)N2)c1	?	-30%	-7	?	?	-9
COc1ccc(C2C=C3CNS(=O)(=O)C3CC2OC(=O)c2ccc(Cl)cc2)cc1 (configuration not stated)	.	-30%	.	13%	.	.
c1ccc(OCCOCCN2CCc3ccccc3C2)cc1	-2%	-23%	0	36%	-45%[59 µM]	1
CCC1Oc2ccc(C)cc2N(CC(=O)N2CCN(c3ccc(F)cc3)CC2)C1=O (configuration not stated)	-23%	?	0	13%	45µM*	-2
Cc1nccn1CC(=O)N/N=C/c1ccccc1O	45µM*	56µM*	-81*	29%	.	-96*
C=CCN1C(=O)/C(=c2\sc3nc(=O)c(Cc4ccccc4)nn3c2=O)c2ccccc21	?	56µM*	-15	?	.	-7
Cc1cc(OCC(=O)N(Cc2ccc(N(C)C)cc2)Cc2ccco2)cc(C)c1Cl	10µM*	14µM*	.	-17%	11µM*	.
COc1ccc(-n2c(CNC(=O)COc3ccc(Cl)cc3Cl)n[nH]c2=S)cc1	0%	-6%	23	73%	7.9µM*	.
CCN(C(=O)COC(=O)c1ccc(Cl)c(N)c1)C1CCS(=O)(=O)C1 (configuration not stated)	13%	-9%	-4	69%	114%[59 µM]	.
COc1cc(C(=O)Nc2ccc(NC(=O)c3ccc(Br)cc3)cc2)cc(OC)c1OC	3%	-14%	.	41%	-11%[59 µM]	.
COc1ccc(C2C(C(=O)c3cccs3)=C(O)C(=O)N2c2nncs2)cc1 (configuration not stated)	?	?	-9	0%	45µM*	2
CCOC(=O)C1=C(CBr)NC(=O)NC1C (configuration not stated)	50µM*	?	1	31%	28µM*	12
Cc1ccc2nc(SCc3nc(-c4ccccc4C)no3)[nH]c2c1	-1%	3%	.	46%	-3%[59 µM]	.
COc1ccc(CN2CCCC(C(=O)N3CCCCC3)C2)cc1OC (configuration not stated)	71µM*	20µM*	5	9%	2.8µM*	.
CCCC(C)NC(=O)c1ccc2[nH]c3c(c2c1)CC(C)CC3 (configuration not stated)	61%	-26%	-7	10%	?	-8
O=S(=O)(N/N=C/c1cccc(OC2CSC2)c1)c1ccccc1	-12%	-23%	0	-1%	?	4
CCOc1ccc(CCNC(=O)CCSCc2ccc(Cl)cc2)cc1OCC	-9%	-21%	.	19%	-2%[59 µM]	.
COc1ccc(C(=O)N/C(=C\c2cn(C)c3ccccc23)C(=O)N2CCN(C)CC2)cc1	-38%	-30%	-1	41%	45µM*	1
Cc1cccc(C)c1NC(=O)CN1C(=O)S/C(=C\c2cccn2-c2cccc(C(=O)O)c2)C1=O	79µM*	50µM*	-11	-11%	?	-1
COc1cccc(-n2c(=S)sc3c(=O)n(-c4ccccc4OC)c(=S)[nH]c32)c1	?	?	-13	-6%	?	-23
NS(=O)(=O)c1ccc(CCNc2nc3c(-c4cccc(F)c4)nnn3c3ccc(Cl)cc23)cc1	?	-27%	.	46%	-26%[59 µM]	.
O=C(/C=C/c1ccccc1)n1cnnc1SC/C=C/c1ccccc1	9%	20%	-16	47%	20µM*	-2
Cn1c(=O)c2c(nc(CN3CCc4ccccc4C3)n2Cc2ccccc2F)n(C)c1=O	-19%	-27%	-1	42%	18µM*	-7
CCOC(=O)c1c(/N=C/c2ccccc2O)sc2c1CCC2	-30%	-27%	-9	-7%	71µM*	-10
COC(=O)N/N=C/c1cn(Cc2ccccc2F)c2ccccc12	?	-23%	-14	11%	-4%[12.7 µM]	0
COc1ccc(CCn2c3c(c(=O)[nH]c2=O)C(NC(=O)c2ccccc2)(C(F)(F)F)C(=O)N3)cc1OC (configuration not stated)	-1%	3%	.	34%	2%[59 µM]	.
CCOC(=O)c1c(C)[nH]c(C2=NNC(=Nc3ccccc3OC)SC2)c1C	?	50µM*	?	?	?	?
Cc1nc(Nc2ccccc2Cl)sc1C(=O)Nc1ccccc1	?	-20%	-14	22%	28µM*	-2
Cc1ccccc1NC(=O)CN1C(=O)S/C(=C\c2cccn2-c2cccc(C(=O)O)c2)C1=O	56µM*	79µM*	-11	?	?	7
